# In PubChem BioAssay (NCATS):
# Several values for one entry are separate records, joined by “and”; a condition that tells them apart may be missing. Equal values may be shown once. Inconclusive results are not listed. A call without a number means that no potency is given here. Activity calls are given as the source filed them. Unless noted, the call rests on the fitted dose curve; in most records, active means well fitted curve in the direction sought with a large enough effect; inconclusive means small, poorly fitted or top-dose-only effect, or another doubt; inactive means no such curve, though single readings can be large; an effect the other way counts as inactive or inconclusive.
# Assays:
# [1] = molecular target: Glutaminase kidney isoform, mitochondrial (Homo sapiens) (UniProt O94925); assay: qHTS for Inhibitors of Glutaminase (GLS): LOPAC Validation (AID 624146); details: glutaminase enzyme activity inhibition; series mostly up to 46.1 µM;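 further: glutamate product detected by oxidase and peroxidase coupled Amplex red fluorescence gain; nearly all actives have a fitted effect of over 60% in size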
# Summary of the method: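 hKGA; 45 mM KH2PO4 pH 8.2 + 0.02% Tween-20; cpd via pin tool; 1 mM Gln soln; GluOx/HRP/Amplex Red; RT 30 min; fluor. t0 & final.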
# [2] = qHTS of Trypanosoma Brucei Inhibitors: LOPAC Validation (AID 624147); details: purified enzyme assay, luminescence, 45 min; series mostly up to 57.5 µM
# Summary of the method: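 TbPYK + substrate in 50 mM TEA pH 7.2, 100 mM KCl, 10 mM MgCl2, 0.05% BSA, 0.01% Tween-20; cpd pinned; ADP 130 uM final; 45 min RT; Kinase-Glo Plus 10 min; luminescence endpoint.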
# [3] = molecular target: Glucagon-like peptide 1 receptor (Homo sapiens) (UniProt P43220); assay: qHTS of GLP-1 Receptor Agonists: LOPAC Validation (AID 624148); details: GLP-1R agonist cell assay; series mostly up to 46.1 µM;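 further: higher luminescence signal means agonism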
# Summary of the method: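 HEK293 cells stably co-expressing GLP-1R and a cAMP-responsive luciferase reporter, plated 12 hours before compound, then incubated 4-6 hr at 37 deg C. Luminescence read 12 min after detection reagent.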
# [4] = qHTS of Nrf2 Activators: LOPAC Validation (AID 624149); details: Nrf2/ARE reporter cell assay; series mostly up to 46.1 µM
# Summary of the method: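 AREc32_Fluc cells, 1000/well in OPTI-MEM with 5% FBS, grown overnight, then exposed to compounds for 24 hr at 37 deg C, 5% CO2. ARE-driven firefly luciferase read by Steady-Glo luminescence after 30 min at RT.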
# [5] = HTS Assay for Allosteric Antagonists of the Human D2 Dopamine Receptor: Hit Validation in HTRF (AID 624455); details: Cells stably expressing D1 dopamine receptor, inhibition mode; series mostly up to 46.1 µM;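 further: stable D1 dopamine receptor cell line scored for blocking the D1 response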
# Summary of the method: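 Hit validation in cells stably expressing the D1 dopamine receptor, run in HTRF format. Compounds were tested for their ability to inhibit the D1-mediated response.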
# [6] = molecular target: Luciferin 4-monooxygenase (Photinus pyralis) (UniProt P08659); assay: Biochemical firefly luciferase enzyme assay for NPC (AID 624030);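 further: purified P. pyralis luciferase at 10 nM with luciferin and ATP substrate; nearly all actives have a fitted effect of over 70% in size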; details: purified P. pyralis luciferase, luminescence, 5 min; series mostly up to 58.6 µM
# Summary of the method: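 Purified P. pyralis luciferase at 10 nM in 50 mM Tris Acetate (final), luminescence read within 5 minutes of enzyme addition to compounds. Activity normalised to PTC124 versus DMSO; concentration-response curves classed by r2, magnitude and activity.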
# [7] = molecular target: Voltage-gated inwardly rectifying potassium channel KCNH2 (Homo sapiens) (UniProt Q12809); assay: qHTS Assay for Small Molecule Inhibitors of the Human hERG Channel Activity (AID 588834); details: U2OS BacMam hERG, FluxOR thallium flux fluorescence; series mostly up to 92.2 µM;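 further: lower thallium flux fluorescence means stronger hERG block; nearly all actives have a fitted effect of over 50% in size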; further: potency means the concentration at half of the fitted maximal effect
# Summary of the method: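 Blockade is seen as reduced FluxOR thallium-flux fluorescence in U2OS cells expressing hERG from a BacMam construct, in Opti-MEM with 2% FCS. Concentration-response data fitted to the Hill equation for AC50.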
# [8] = S16 Schwann cell PMP22 intronic element firefly luciferase assay (AID 624032); details: S16 rat Schwann cells, PMP22 element FLuc, 24 h; series mostly up to 57.5 µM; further: nearly all actives have a fitted effect of over 30% in size
# Summary of the method: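 Rat S16 Schwann cells stably carrying firefly luciferase driven by a PMP22 intronic element, in 10% FBS, treated 24 h at 37 C. ONE-Glo luminescence normalized to PTC124 control and DMSO (0%); curves classed by r2, magnitude and activity.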
# [9] = S16 Schwann cell PMP22 intronic element beta-lactamase assay (AID 624044; calls by dose curve; further: nearly all actives have a fitted effect of over 15% in size; further: potency means the concentration at half of the fitted maximal effect); details: S16 rat Schwann cells, PMP22 element beta-lactamase FRET, 24 h; series mostly up to 38.3 µM
# Summary of the method: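 Rat S16 Schwann cells with beta-Lac driven by a PMP22 intronic element, compound-treated 24 h at 37 °C. LiveBLAzer FRET B/G read: 460 nm normalized to potassium clavulanate vs DMSO; 535 nm FRET as viability; concentration-effect curves classified.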
# [10] = qHTS assay for small molecule agonists of the antioxidant response element (ARE) signaling pathway (AID 651741; active means well fitted activation curve with a large enough effect in the signal ratio; the % refers to the signal ratio); details: HepG2 ARE-bla reporter, beta-lactamase FRET ratio, 16 h; series mostly up to 96 µM
# Summary of the method: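 CellSensor ARE-bla HepG2 cells (2,000/well) carrying ARE-driven beta-lactamase, exposed 16 h at 37 C. LiveBLAzer B/G FRET substrate added for 2 h at room temperature; fluorescence intensity read.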
# [11] = qHTS assay for small molecule activators of the p53 signaling pathway (AID 651743; active means well fitted activation curve with a large enough effect in the signal ratio, not every such curve was filed as active; the % refers to the signal ratio); details: HCT-116 p53RE-bla, beta-lactamase FRET ratio, 16 h; activation: stronger effect = higher value
# Summary of the method: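 p53RE-bla HCT-116 cells carrying a beta-lactamase reporter under p53 response elements were exposed to compounds for 16 hours at 37 C. Reporter activity read as fluorescence after 2 hours at room temperature with LiveBLAzer B/G FRET substrate.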
# [12] = qHTS assay for small molecule activators of the nuclear factor-kappa B (NF-kB) signaling pathway (AID 651749; active means well fitted activation curve with a large enough effect in the signal ratio; the % refers to the signal ratio); details: NF-kB-bla ME-180 cells, beta-lactamase FRET ratio, 16 h; stronger effect = higher value
# Summary of the method: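 NF-kB-bla ME-180 cells carrying a beta-lactamase reporter under an NF-kB response element, 2,000 cells/well, exposed to compound for 16 hr at 37C; FRET-based beta-lactamase fluorescence read-out of pathway activation.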
# [13] = Cell Proliferation Assay against the TMD8 Cell Line (AID 651645); details: TMD8 DLBCL cell line proliferation/viability; at 46.1 µM (top of the series);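 further: cells exposed to compound for 48 h before reading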
# Summary of the method: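 Cell viability of the ABC DLBCL line TMD8 is measured by CellTiter-Glo luminescence following a 48-hour incubation with compound. Percent activity uses DMSO as 100% and 9.2 uM bortezomib (final) as 0%.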
# [14] = Cell Proliferation Assay against the HBL1 Cell Line (AID 651646); details: HBL1 DLBCL cells; at 46.1 µM (top of the series);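 further: cells exposed to compound for 48 h before reading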
# Summary of the method: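 HBL1 ABC DLBCL cells, 500/well in RPMI with 5% FBS, treated for 48 h at 37C. Viability read by CellTiter-Glo luminescence, normalized to DMSO as 100% and 9.2 uM bortezomib as 0%.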
# [15] = Cell Proliferation Assay against the TMD8 Cell Line (Caspase readout at 16 hrs) (AID 651712); details: TMD8 lymphoma cells, caspase activation luminescence; further: potency means the concentration at half of the fitted maximal effect
# Summary of the method: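 TMD8 cells in RPMI with 5% FBS were treated with compound for 16 h at 37 C, then caspase 3/7 activation was read by Caspase-Glo luminescence. Percent activity was scaled to DMSO (0%) and 9.2 uM bortezomib final (100%).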
# [16] = Cell Proliferation Assay against the TMD8 Cell Line (Caspase readout at 8 hrs) (AID 651713); details: TMD8 lymphoma cells, caspase activation luminescence; further: potency means the concentration at half of the fitted maximal effect
# Summary of the method: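 TMD8 cells in RPMI plus 5% FBS were treated with compound for 8 h at 37C. Caspase 3/7 activation was read by Caspase-Glo luminescence. Percent activity was scaled from DMSO (0%) to 9.2 uM bortezomib final (100%).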
# Chain of Glucagon-like peptide 1 receptor (Homo sapiens) (P43220 whole entry, looked up): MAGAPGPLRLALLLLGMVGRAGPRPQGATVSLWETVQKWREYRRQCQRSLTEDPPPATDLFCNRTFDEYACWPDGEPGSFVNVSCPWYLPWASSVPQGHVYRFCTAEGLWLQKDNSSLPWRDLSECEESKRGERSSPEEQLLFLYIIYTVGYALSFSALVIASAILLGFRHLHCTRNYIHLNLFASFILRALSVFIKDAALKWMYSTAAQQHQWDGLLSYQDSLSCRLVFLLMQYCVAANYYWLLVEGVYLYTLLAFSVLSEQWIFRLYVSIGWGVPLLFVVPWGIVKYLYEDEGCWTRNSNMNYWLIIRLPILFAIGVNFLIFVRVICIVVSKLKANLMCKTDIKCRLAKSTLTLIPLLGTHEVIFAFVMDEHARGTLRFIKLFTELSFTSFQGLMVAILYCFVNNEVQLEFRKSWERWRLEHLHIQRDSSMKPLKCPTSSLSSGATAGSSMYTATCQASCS
# Chain of Glutaminase kidney isoform, mitochondrial (Homo sapiens) (O94925 whole entry, looked up, canonical isoform): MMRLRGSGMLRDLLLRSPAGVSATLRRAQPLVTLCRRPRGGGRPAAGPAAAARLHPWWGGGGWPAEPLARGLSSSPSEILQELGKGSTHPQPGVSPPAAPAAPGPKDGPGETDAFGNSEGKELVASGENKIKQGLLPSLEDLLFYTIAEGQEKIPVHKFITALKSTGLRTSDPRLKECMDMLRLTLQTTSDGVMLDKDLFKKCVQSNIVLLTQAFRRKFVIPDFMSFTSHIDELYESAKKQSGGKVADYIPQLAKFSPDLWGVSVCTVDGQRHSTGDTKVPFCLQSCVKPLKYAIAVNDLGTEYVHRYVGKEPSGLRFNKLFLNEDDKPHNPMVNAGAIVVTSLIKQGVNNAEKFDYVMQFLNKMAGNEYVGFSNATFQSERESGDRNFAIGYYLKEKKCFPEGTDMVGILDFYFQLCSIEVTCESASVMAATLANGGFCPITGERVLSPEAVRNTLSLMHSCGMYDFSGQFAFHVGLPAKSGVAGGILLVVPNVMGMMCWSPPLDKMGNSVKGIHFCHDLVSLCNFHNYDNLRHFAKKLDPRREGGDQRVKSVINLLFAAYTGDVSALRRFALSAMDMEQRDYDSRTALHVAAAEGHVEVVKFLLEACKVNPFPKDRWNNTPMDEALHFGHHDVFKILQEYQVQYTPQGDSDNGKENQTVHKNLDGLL
# Chain of Voltage-gated inwardly rectifying potassium channel KCNH2 (Homo sapiens) (Q12809 whole entry, looked up): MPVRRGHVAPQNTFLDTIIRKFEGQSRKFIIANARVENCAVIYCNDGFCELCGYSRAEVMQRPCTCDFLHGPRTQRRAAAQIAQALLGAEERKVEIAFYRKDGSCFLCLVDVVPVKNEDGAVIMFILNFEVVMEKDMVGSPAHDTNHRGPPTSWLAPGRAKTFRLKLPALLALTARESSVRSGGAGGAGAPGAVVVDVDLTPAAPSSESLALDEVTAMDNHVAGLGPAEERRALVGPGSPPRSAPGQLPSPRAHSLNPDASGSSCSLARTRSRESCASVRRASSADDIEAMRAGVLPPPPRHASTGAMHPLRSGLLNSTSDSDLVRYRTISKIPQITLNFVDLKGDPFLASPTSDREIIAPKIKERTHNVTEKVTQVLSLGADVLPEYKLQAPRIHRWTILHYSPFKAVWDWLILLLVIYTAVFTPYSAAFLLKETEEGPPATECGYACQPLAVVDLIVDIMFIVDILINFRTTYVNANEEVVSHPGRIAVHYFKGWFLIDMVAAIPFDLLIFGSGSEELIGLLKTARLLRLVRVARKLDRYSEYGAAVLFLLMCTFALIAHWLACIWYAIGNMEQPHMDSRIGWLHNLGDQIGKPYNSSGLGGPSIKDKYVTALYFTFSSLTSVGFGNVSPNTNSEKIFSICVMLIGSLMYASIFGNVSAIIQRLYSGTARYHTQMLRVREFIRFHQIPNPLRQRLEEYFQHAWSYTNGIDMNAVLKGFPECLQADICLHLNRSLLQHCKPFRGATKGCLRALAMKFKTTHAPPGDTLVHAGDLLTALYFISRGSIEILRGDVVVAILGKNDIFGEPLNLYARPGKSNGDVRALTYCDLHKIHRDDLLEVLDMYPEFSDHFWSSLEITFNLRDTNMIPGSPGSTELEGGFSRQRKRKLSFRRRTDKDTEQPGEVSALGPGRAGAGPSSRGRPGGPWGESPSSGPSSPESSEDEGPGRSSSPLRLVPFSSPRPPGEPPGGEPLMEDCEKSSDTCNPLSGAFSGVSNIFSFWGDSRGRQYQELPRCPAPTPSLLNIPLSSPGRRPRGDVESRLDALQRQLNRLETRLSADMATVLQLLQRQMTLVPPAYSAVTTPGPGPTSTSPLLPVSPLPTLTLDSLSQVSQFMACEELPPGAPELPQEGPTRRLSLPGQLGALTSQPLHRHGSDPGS
# Chain of Luciferin 4-monooxygenase (Photinus pyralis) (P08659 whole entry, looked up): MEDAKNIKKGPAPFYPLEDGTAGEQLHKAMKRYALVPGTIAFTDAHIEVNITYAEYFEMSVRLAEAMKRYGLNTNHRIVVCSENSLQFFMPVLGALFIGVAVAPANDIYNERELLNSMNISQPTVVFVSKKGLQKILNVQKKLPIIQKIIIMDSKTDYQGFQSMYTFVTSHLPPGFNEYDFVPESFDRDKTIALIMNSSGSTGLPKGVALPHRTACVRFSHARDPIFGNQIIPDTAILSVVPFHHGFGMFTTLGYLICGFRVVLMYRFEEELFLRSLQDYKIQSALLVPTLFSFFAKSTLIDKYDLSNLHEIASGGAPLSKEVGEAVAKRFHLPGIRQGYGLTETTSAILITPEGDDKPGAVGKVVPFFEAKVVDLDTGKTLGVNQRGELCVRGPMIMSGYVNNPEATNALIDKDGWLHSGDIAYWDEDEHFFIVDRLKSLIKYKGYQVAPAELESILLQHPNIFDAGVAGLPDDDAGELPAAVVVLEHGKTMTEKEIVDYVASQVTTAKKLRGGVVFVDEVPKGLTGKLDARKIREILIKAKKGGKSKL
smiles,measurement,setting,value
COc1cccc2c1[C@@H]1CN(CCCCn3c(=O)[nH]c4c(sc5ncc(-c6ccccc6)nc54)c3=O)C[C@@H]1CO2,Potency,[1],inactive
same,outcome,[2],inactive
same,outcome,[3],inactive
same,outcome,[4],inactive
same,outcome,[5],inactive
CN=C(N)NC(=O)Nc1c(C)cccc1C,Potency,[6],inactive
Brc1ccc([C@H]2CN3CCSC3=N2)cc1,Potency,[7],11.2 µM (active)
same,Potency,[1],inactive
same,outcome,[2],inactive
same,outcome,[3],inactive
same,outcome,[4],inactive
same,outcome,[5],inactive
COc1cc(C(=O)NC2CCCNC2)cc(OC)c1OC (centres undefined),Potency,[6],inactive
C[C@@]12CCC[C@H]1[C@@H]1CC[C@H]3C[C@@H](O)CC[C@]3(C)[C@H]1CC2,Potency,[6],inactive
CC(=O)Nc1ccc(S(=O)(=O)Nc2cc(C)on2)cc1,Potency,[6],inactive
Cc1cccc(C)c1NC(=O)c1cc(S(N)(=O)=O)c(Cl)cc1O,Potency,[6],inactive
CN1CCC(N(Cc2cccs2)c2ccccc2)CC1,Potency,[6],inactive
CCCCCCCCCCCCCCCCCCNC(=O)OC1CCN(C(=O)OC[C@H](COC(=O)N(Cc2cccc[n+]2CC)C(=O)c2ccccc2OC)OC)CC1,Potency,[6],inactive
CN(C)c1cc2c(Nc3ccc4c(cnn4Cc4ccccc4)c3)ncnc2cn1,Potency,[7],inactive
same,outcome,[2],inactive
same,outcome,[3],inactive
same,outcome,[4],inactive
same,outcome,[5],inactive
CC(C)(C)c1nnc(NS(=O)(=O)c2ccccc2)s1,Potency,[6],inactive
CCOC(=O)NNc1ccc(N(CC)CC(C)O)nn1 (centres undefined),Potency,[6],inactive
CC(=O)Oc1ccc(C2(c3ccc(OC(C)=O)cc3)Oc3ccccc3NC2=O)cc1,Potency,[6],inactive
CC(C)N(CCC(=O)c1ccc2ccccc2c1)Cc1ccccc1,Potency,[7],3.16 µM (active)
same,outcome,[2],inactive
same,outcome,[3],inactive
same,outcome,[4],inactive
same,outcome,[5],inactive
O=C1CC[C@H](C(=O)N2CCCCC2)N1,Potency,[6],inactive
OCCc1ccccc1,Potency,[6],inactive
O=C(O)Cc1ccc(OCCNC[C@H](O)c2ccccc2)cc1,Potency,[6],inactive
Cn1cnc2c(NCc3ccccc3)nc(NCCO)nc21,Potency,[7],inactive
same,Potency,[1],inactive
same,outcome,[2],inactive
same,outcome,[3],inactive
same,outcome,[4],inactive
same,outcome,[5],inactive
O=[N+]([O-])c1ccc(-c2nc(-c3ccc(F)cc3)c(-c3ccncc3)[nH]2)cc1,Potency,[7],8.91 µM (active)
same,Potency,[1],inactive
same,outcome,[2],inactive
same,outcome,[3],inactive
same,outcome,[4],inactive
same,outcome,[5],inactive
C=CC[N+]1([C@H]2C[C@H]3[C@@H]4CC[C@H]5C[C@H](OC(C)=O)[C@@H](N6CCCCC6)C[C@]5(C)[C@H]4CC[C@]3(C)[C@H]2OC(=O)CC)CCCCC1,Potency,[6],inactive
COc1ccccc1N1CCN(CCN2C(=O)CC3(CCCC3)CC2=O)CC1,Potency,[7],1.12 µM (active)
same,Potency,[1],inactive
same,outcome,[2],inactive
same,outcome,[3],inactive
same,outcome,[4],inactive
same,outcome,[5],inactive
O=S(=O)(O)c1ccc2nc(-c3ccccc3)[nH]c2c1,Potency,[7],inactive
same,Potency,[8],inactive
same,Potency,[9],inactive
Nc1nnnn1-c1ccccc1,Potency,[6],inactive
O=C(O)c1ccccc1S,Potency,[6],inactive
C=CCOc1cc(Cl)ccc1C(=O)NCCN(CC)CC,Potency,[6],inactive
OC1(c2ccc(Cl)c(C(F)(F)F)c2)CCN(CCCC(c2ccc(F)cc2)c2ccc(F)cc2)CC1,Potency,[6],inactive
CN1C(CSCC(F)(F)F)Nc2cc(Cl)c(S(N)(=O)=O)cc2S1(=O)=O (centres undefined),Potency,[6],inactive
CCOC(=O)NNc1nncc2ccccc12,Potency,[6],inactive
NC(N)=NCCCCN=C(N)N,Potency,[7],inactive
same,Potency,[1],inactive
same,outcome,[2],inactive
same,outcome,[3],inactive
same,outcome,[4],inactive
same,outcome,[5],inactive
C[N+](C)(C)CCO,Potency,[7],inactive
same,Potency,[1],inactive
same,outcome,[2],inactive
same,outcome,[3],inactive
same,outcome,[4],inactive
same,outcome,[5],inactive
O=C1NC(c2cccc([N+](=O)[O-])c2)=CCN1c1ccccc1O,Potency,[7],inactive
same,outcome,[2],inactive
same,outcome,[3],inactive
same,outcome,[4],inactive
same,outcome,[5],inactive
O=C(COCCOCCOCC(=O)Nc1c(I)cc(I)c(C(=O)O)c1I)Nc1c(I)cc(I)c(C(=O)O)c1I,Potency,[6],inactive
C1=CC2C3C=CC(C3)C2C1 (centres undefined),Potency,[7],inactive
same,Potency,[10],inactive
same,activation,[11],-1.4% (inactive)
same,activation,[12],-1.05% (inactive)
OCCCc1ccccc1,Potency,[6],inactive
CCCCCCCCCCCCCC[N+](C)(C)C,Potency,[9],25.1 µM (active)
C[C@@H](O[C@H]1OCCN(Cc2n[nH]c(=O)[nH]2)[C@H]1c1ccc(F)cc1)c1cc(C(F)(F)F)cc(C(F)(F)F)c1,viability (% of control),[13],8.07%
same,"viability, percent of control",[14],8.93%
same,Potency,[15],11.8 µM (active)
same,Potency,[16],33.2 µM (active)
CN1C(=O)c2ccccc2C1=O,Potency,[10],inactive
same,activation,[11],8.47% (inactive)
Cc1cc(C(C)(C)C)c(O)c(C(C)(C)C)c1,Potency,[10],inactive
same,activation,[11],-3.94% (inactive) and -1.07% (inactive)
